The text below walks through data of PubChem BioAssay (NCI).

This is part of a sample that, as a whole, favours compounds with a hit. Of some 83,000 tested, about 20% had one in any assay.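 Treatment: one concentration, 48 hours, 96-well format. Scoring: percent growth, with anything below 10 considered active.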 Active and inactive are the calls of the source.

This assay relates to MDA-MB-468 breast. Kind of assay: NCI-60 one-dose screen, 48 h (100 = growth as untreated, 0 = no growth, -100 = all killed). The note with it: 10 µM unless noted.
Consider `CC1CCN(C(=O)CCCl)c2ccccc21` (stereo not given), for which the growth was 108% (inactive).

Consider `COc1ccc(/C=C(\C#N)c2cc3ccccc3[nH]2)cc1`, for which the growth is 17.7% (inactive).

For the molecule `Cn1cc(-c2nc(N)nnc2-c2c[nH]c3ccccc23)c2cc(Br)ccc21`, the growth was 33% (inactive).

On to `O=C1NC(=O)C(c2ccccc2)O1` (stereo not given), for which the growth was 106% (inactive).

Regarding `CC(C)=NNC(N)=S`, the growth is 10.6% (inactive).

With `Fc1ccc(Nc2nc(NCCNc3ccnc4cc(Cl)ccc34)nc(N3CCOCC3)n2)cc1`, the growth is 16.7% (inactive).

Turning to `O=C(/C=C/c1ccc(Cl)cc1)c1ccc(Br)cc1`, the growth is 107% (inactive).

Consider `NNCCc1ccc(NC(=O)CCCc2ccc(C(=O)Nc3ccccc3N)cc2)cc1`, for which the growth is 72.9% (inactive).

For the molecule `COc1cc(Cl)cc(-c2nn(-c3cccc(NC(=O)c4ccc(N5CCOCC5)c(C(F)(F)F)c4)c3)cc2-c2ccncc2)c1`, the growth was 50.2% (inactive).

On to `CC(=O)Nc1ccc(C(=O)/C=C/c2ccccc2)cc1`, for which the growth is 90.8% (inactive).

Consider `Cc1ccc(NC(=O)N[C@@H](Cc2cc(F)cc(F)c2)C(=O)N[C@@H]2C(=O)N3CCC[C@H]3C(=O)N3CCCC[C@H]3C(=O)N[C@@H](C)C(=O)N3C[C@H](C)C[C@H]3C(=O)O[C@H]2C)cc1`, for which the growth was 5.99% (active).

As for `CN(Cc1cc(Cl)cc(Cl)c1O)Cc1cc(Cl)cc(Cl)c1O`, the growth is 36.5% (inactive).

With `CCOC(=O)c1sc(Nc2ncccn2)nc1-c1ccccn1`, the growth was 10.4% (inactive).

Regarding `COc1cc(/C=N/Nc2ccccc2F)cc(OC)c1OC`, the growth was 97% (inactive).

Take `Cc1nc2c3c(-c4ccccc4)c(-c4ccccc4)oc3ncn2n1`: the growth was 93.9% (inactive).

In the case of `COc1ccc2cc(-c3nc4ccccc4s3)c(Cl)nc2c1OC`, the growth is 103% (inactive).

Consider `CN(C)CCCCC(C(=O)CBr)(c1ccccc1)c1ccccc1`, for which the growth is -53.1% (active).

As to `C=C1C(=O)O[C@H]2[C@H]1CC/C(Cn1cc(CCC)nn1)=C\CC[C@@]1(C)O[C@@H]21`, the growth is -31.7% (active).

As to `CC(=O)CC(=O)N(C)C`, the growth is 96.8% (inactive).

As to `O=C(Nc1ncccc1OCc1ccccc1)NC1CCCCCC1`, the growth is 75.5% (inactive).

Turning to `CN(C)Cc1ccc(NC(=O)c2cncc(C#Cc3cnc(N)c4ncccc34)c2)cc1F`, the growth was 72.3% (inactive).

For the molecule `CC(C)N1CN2C(=S)NC3C2N(C1)C(=S)N3C` (stereo not given), the growth is 101% (inactive).

As for `COc1cc(OC)c2c(=O)c(O)c(-c3ccccc3)oc2c1`, the growth was 75.5% (inactive).

On to `COCCOC1=C(Cl)C(=O)c2ccccc2C1=O`, for which the growth was -5.01% (active).

Turning to `Brc1ccc(Nc2nc3ccccc3nc2Nc2ccc(Br)cc2)cc1`, the growth was -48.6% (active).

`C/C(O)=C(/C=N/C(=S)Nc1ccccc1)C(=O)Nc1ccccc1C`: the growth is 99.7% (inactive).

On to `CC(=O)c1c[nH]c2ccc(-c3ccnc(Nc4ccc(NC(=O)c5cccc(F)c5)c(CN5CCOCC5)c4)n3)cc12`, for which the growth is -32.9% (active).

As to `CN1CCN(c2ccc(C(=O)Nc3n[nH]c4ccc(Cc5cc(F)cc(F)c5)cc34)c(NC3CCOCC3)c2)CC1`, the growth is -72.3% (active).

Consider `Cc1ccc(Cc2cnc(NC(=O)/C=C/c3cccc(C)c3)s2)cc1`, for which the growth is 1.34% (active).

For the molecule `NCCCCCCNc1cc(-c2cccc(OC(F)(F)F)c2)nc2ccc(N3CCCC3)cc12`, the growth is -87.9% (active).

On to `COc1ccc(CN2CCc3c(Cl)nc(N)nc3C2=O)c(OC)c1`, for which the growth is 12% [100 µM] (inactive).

Take `N=C(N)c1ccc(-c2ccc(-c3ccc(F)cc3)s2)nc1`: the growth was 25.1% (inactive).

`COc1ccc(-c2nc(-c3nc4ccc(C)cc4[nH]3)cc3c2[nH]c2ccccc23)cc1`: the growth is 48.8% (inactive).

As for `Cc1ccccc1Nc1cc(O)c2c(=O)cc(-c3ccccc3)oc2c1`, the growth was -2.12% (active).

Turning to `O=C(Nc1cnn2ccc(N3CCC[C@@H]3c3cc(F)ccc3F)nc12)N1CC[C@H](O)C1`, the growth is 88.7% (inactive).

`COc1cc2nc(Nc3cccc(F)c3)nc(Nc3cc(C)[nH]n3)c2cc1OC`: the growth was -76.6% [20 µM] (active).

As for `CCOC(=O)C1=C(C)N=c2s/c(=C\c3ccccc3O)c(=O)n2C1c1ccc(OC)c2ccccc12` (stereo not given), the growth is -77.6% (active).

On to `O=P(O)(c1ccccc1)c1ccccc1I`, for which the growth was 89.5% (inactive).

In the case of `CC/C(=C(/c1ccc(O)cc1)c1ccc(OCCN2CCCCCC2)cc1)c1ccc(Cl)cc1`, the growth was 38.6% (inactive).

With `O=C(Nc1ccccc1)Nc1cccc(Oc2nnc(Cl)c3ccccc23)c1`, the growth was 0.467% (active).
